SARS PLP yeast – blocks SARS-CoV papain-like protease in a yeast assay. Potency, µM (top dose mostly 32.9 µM), hits mostly activators. S. cerevisiae expressing SARS-CoV PLpro, growth rescue. 330,000 tested, 0.19% active; also: nearly all actives have a fitted effect of over 55% in size
Cycloheximide cs – counter-screen for Shiga toxin inhibitors: cycloheximide protein synthesis inhibition. max response, %. 300,000 tested, 12% active. cell reporter, cycloheximide protein synthesis inhibition counterscreen; in the data active = max response mostly above about 13%, no sharp cut-off; inactive = mostly below about 14%; also: read at 38.3 µM for the half of the compounds with a filed dose
Pf growth 96h – P. falciparum growth inhibition at 96 hour, primary screen for plastid delayed-death inhibitors; P. falciparum luciferase reporter growth, 96 h; AID 504834; 320,000 tested, 6.9% active; Potency, µM (titrated, usually from 28.7 µM), hits mostly inhibitors; active = well fitted inhibition curve with a large enough effect; inconclusive = small, poorly fitted or top-dose-only effect, or another doubt; inactive = no such curve, though single readings can be large or run the other way
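Two-generation exposure (96 h) targets delayed-death phenotype. Reporter parasites carrying integrated firefly luciferase, in red cells at 2% hematocrit and 0.05% parasitemia final, kept at 37 C, 5% CO2; luminescence loss indicates inhibition.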
NS1 function inh – blocks influenza NS1 protein function | Potency, µM (top dose mostly 46.1 µM) | 270,000 tested, 0.4% active | AID 2326; also: actives are rising curves; nearly all actives have a fitted effect of over 50% in size
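Growth recovery, yeast-based: influenza A NS1 expressed in S. cerevisiae causes slow growth, and suppressors are detected by OD600. The parent strain without NS1 is used as positive control.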
Pf growth 48h – inhibits P. falciparum growth in the first generation, 48 h; P. falciparum luciferase growth in erythrocytes, 48 h; AID 504832; Potency, µM (highest dose often 28.7 µM), actives largely listed as inhibitors; 310,000 tested, 5.9% active; active = well fitted inhibition curve with a large enough effect; inconclusive = small, poorly fitted or top-dose-only effect, or another doubt; inactive = no such curve, though single readings can be large or run the other way
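Erythrocytes infected with P. falciparum carrying an integrated firefly luciferase reporter (2% hematocrit, 0.1% parasitemia final) were exposed to compounds in RPMI 1640 with 0.5% Albumax at 37 C, 5% CO2. Growth inhibition was scored as reduced luminescence.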
Shiga toxin inh – blocks Shiga toxin action in Vero cells; Vero cells, Shiga toxin protein synthesis inhibition reporter; inhibition, % at 38.7 µM; 290,000 tested, 9.2% active; AID 2315; in the data active = inhibition mostly above about 28%, no sharp cut-off; inactive = mostly below about 43%
A number is an active result; . = inactive; ? = inconclusive; / = no result given. An excerpt weighted towards active compounds, which were near 21% of everything screened. Unless noted, calls follow the shape of the full dose curve.

SMILES | SARS PLP yeast | Cycloheximide cs | Pf growth 96h | NS1 function inh | Pf growth 48h | Shiga toxin inh
COc1cc(Cl)c(C)cc1NC(=O)CSc1nnc(CCC(=O)O)c(=O)[nH]1 | . | . | . | / | . | .
CCN(c1ccccc1)S(=O)(=O)c1ccc(C(=O)N(C)CCc2ccc(OC)c(OC)c2)cc1 | . | . | ? | . | ? | .
Cc1ccc(OCC(=O)Nc2cccc(O)c2)cc1C | ? | 40 | . | . | . | 79
CC(C)N(Cc1ccccc1)C(=S)Nc1ccccc1F | . | . | . | . | . | .
Cc1cc(C)c(N2CCN(S(=O)(=O)N3CCCCCC3)CC2)c(C)c1 | . | . | / | . | 10µM | .
O=c1ccc2[n+]([O-])c3ccc(O)cc3oc-2c1 | . | . | 4.7µM | . | 1.9µM | .
CN1C(=O)N(CC(=O)N2CCN(S(=O)(=O)c3ccc(Cl)s3)CC2)C(=O)C12CCCCC2 | . | / | ? | / | ? | /
CCOC(=O)CC1=NN(c2ccccc2)C(=O)/C1=C\c1ccc(N(C)C)cc1 | . | . | 5.86µM | . | ? | .
O=C(Nc1cc(Br)ccc1O)c1cc(-c2ccco2)on1 | . | . | . | . | ? | 59.3
CC(Nc1nc(-c2ccc3c(c2)NC(=O)CO3)cs1)c1ccccc1 (stereo not drawn) | . | 18 | ? | . | . | .
COc1c(O)cc2c(c1O)[C@@H]1O[C@H](CO)[C@@H](O)[C@H](O)C1OC2=O (stereo partly drawn) | . | / | . | / | . | /
COc1cc(/C=C(\C#N)C(=O)NC2CCCCC2C)ccc1OS(=O)(=O)c1ccc(C)cc1 (stereo not drawn) | . | . | ? | . | ? | .
Cc1ccccc1C(=O)NCCn1cc(SCC(=O)NCC2CCCO2)c2ccccc21 (stereo not drawn) | . | . | . | . | ? | .
CC1(C)NC(=O)N(CC(=O)OCC(=O)Nc2cccc(S(N)(=O)=O)c2)C1=O | . | . | . | . | . | .
Cc1ccccc1CC(=O)Nc1cccnc1 | . | . | . | . | . | .
CCOc1ccccc1NC(=O)CN1C(=O)COc2ccccc21 | . | . | 12µM | . | . | .
CCN1C(=O)[C@@H]2[C@@H](c3ccc(-c4cccc(Cl)c4)c(OC)c3)N3CCCC[C@@]3(C(=O)OC)[C@@H]2C1=O | . | / | 3.7µM | / | 10µM | /
O=C(NCC(=O)N1CC(O)CC1C(=O)N1CCCC1C(=O)OCc1ccccc1)OCc1ccccc1 (stereo not drawn) | . | . | . | / | . | .
Nc1nnc(CC(=O)N/N=C/c2cccc(OCCOc3ccccc3)c2)s1 | . | 40.5 | . | . | . | 68.7
O=c1[nH]c2cc3c(cc2cc1C(c1nnnn1Cc1ccccc1)N1CCCCCC1)OCCO3 (stereo not drawn) | . | . | ? | . | / | .
COc1ccc(/C=C2\SC(=S)N(CCCC(=O)Nc3ccc(O)cc3)C2=O)cc1 | . | 35 | ? | . | ? | 51
Cc1ccc(NC(=O)CSc2n[nH]c(=O)n2C2CC2)cc1S(=O)(=O)N1CCOCC1 | . | . | . | . | . | .
O=C(CSc1nnc(-c2ccccc2)n1Cc1ccco1)Nc1ccc2c(c1)OCCO2 | . | . | ? | . | ? | 48.4
COc1cccc(-n2nnnc2SCC(=O)c2cc(OC)ccc2OC)c1 | . | . | 12µM | . | . | .
CC(C)n1nc(C(=O)N2CCN(S(=O)(=O)c3cccs3)CC2)c2ccccc2c1=O | . | . | . | . | ? | .
SMILES | SARS PLP yeast | Cycloheximide cs | Pf growth 96h | NS1 function inh | Pf growth 48h | Shiga toxin inh
O=C(c1cc(-c2ccccc2Cl)on1)N1CCN(C(=O)c2ccco2)CC1 | . | . | . | . | . | .
Cc1cc2nc(C3CCN(C(=S)NCCCOC(C)C)CC3)[nH]c2cc1C | . | . | . | . | . | .
N/C(=N\OC(=O)c1ccccc1)c1cccnc1 | . | 46.8 | . | . | . | 66.0
CCN(CC)c1ncnc2c1cnn2Cc1ccc(C)cc1 | . | . | . | . | ? | .
Cc1ccc(NC(=O)CS(=O)CC(=O)N(c2ccc(C)cc2)C(C)C(=O)NC2CCCCC2)cc1 (stereo not drawn) | . | . | ? | . | 13.1µM | .
O=C(Nc1ccc(Cl)cc1)Nc1ccc(Br)cn1 | . | . | ? | . | / | .
OC[C@H]1O[C@@H](O[C@@H]2OC=C[C@H]3[C@H](O)[C@@H]4O[C@]4(CO)[C@@H]23)[C@H](O)[C@@H](O)[C@@H]1O | / | . | / | / | / | .
NS(=O)(=O)c1ccc(NCC2COc3ccccc3O2)c([N+](=O)[O-])c1 (stereo not drawn) | . | 15.9 | . | . | . | .
CC(=O)c1cccc(NC(=O)C2C3C=CC(C3=C(c3ccccc3)c3ccccc3)C2C(=O)O)c1 (stereo not drawn) | . | 10.9 | ? | / | . | .
CCOC(=O)C1CCN(C(=O)N(CC)CC)CC1 | . | . | . | . | . | .
COc1ccc(-c2cc(C(=O)NCC3CCCO3)c3cc(C(C)C)ccc3n2)cc1 (stereo not drawn) | . | . | . | . | ? | .
Cc1ccc(NC2=NCC(=O)N2Cc2cccs2)cc1C | . | 29 | ? | . | . | .
CCN(CC(=O)Nc1c(F)cccc1F)C(=O)Cn1[nH]c(=O)c2ccccc2c1=O | . | / | . | / | . | /
CCc1cccc(CC)c1N(COC)C(=O)Cn1cnc2ccccc21 | . | . | . | . | . | .
COc1ccc([N+](=O)[O-])cc1NC(=O)c1cn(-c2ccc(Cl)cc2)c(=O)c2ccccc12 | . | . | . | . | . | .
CCc1ccc(OCCCC(=O)Nc2ccc(N3CCOCC3)cc2)cc1 | . | . | 7.4µM | . | . | .
C=CCOc1ccc(C2C(C(=O)c3ccco3)=C(O)C(=O)N2c2nnc(C)s2)cc1 (stereo not drawn) | . | 22.8 | . | . | . | 71.5
Brc1cccc(OCCSc2ncccn2)c1 | . | 33 | . | . | . | 44
CC(C)CNC(=O)c1cccc(NC(=O)c2ccc(Cl)c([N+](=O)[O-])c2)c1 | . | . | . | . | . | .
Cc1nc2ccccn2c1C(=O)N/N=C/c1ccccc1 | . | 20 | . | . | . | .
COc1cccc(CN2CCN(C(=O)c3ccco3)CC2)c1 | . | . | 0.828µM | . | . | .
COC(=O)c1sc(-c2ccc(C(C)(C)C)cc2)cc1NC(=O)CCC(=O)O | . | 27 | . | . | . | 64
Cc1ccc(C(=O)NC(=S)N2CCN(C(=O)OC(C)(C)C)CC2)cc1Br | . | . | . | . | . | .
O=[N+]([O-])c1ccc(S(=O)(=O)NCCc2cn3ccccc3n2)cc1 | . | . | . | . | . | .
CCCOc1ccc(Cn2cnc3ccccc32)cc1 | . | 14 | . | . | ? | .
CCN(CC)c1ccc(NC(=O)Nc2ccc(C(C)=O)cc2)cc1 | . | . | . | . | ? | .
Cc1cc(C2=NNC(=NCCc3ccccc3)SC2)c(C)n1-c1c(C)n(C)n(-c2ccccc2)c1=O | . | . | ? | . | 6.6µM | .
COc1ccc(N(CC(=O)N2CCN(Cc3ccccc3)CC2)S(C)(=O)=O)cc1Cl | . | . | ? | . | . | .
CC1(C)CC(NC(=O)c2ccccc2F)CC(C)(C)N1 | . | . | ? | . | . | .
Cc1ccc(F)c(C2C3C=CCC(c4ccccc4)C3C(=O)N2Cc2ccccc2)c1 (stereo not drawn) | / | . | / | / | / | .
